# Compound activity (PubChem BioAssay)
# Most compounds without a hit are left out; they make up all but 7.1% or so of the library.
# SW480 rerep = DNA re-replication induction in SW480 cells; SW480 DNA re-replication, Hoechst DNA content imaging, 48 h; Potency, µM (series often up to 46.1 µM), for the others: at the top dose re-replication activation, most hits filed as activators; hit rate 1.8% among 340,000; also: % of control where 0% means no effect; nearly all actives have a fitted effect of over 55% in size
#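 SW480 cells exposed to compounds for 48 hr at 37 C, 5% CO2, then Hoechst-stained 40 min. Nuclear DNA content imaged by fluorescence scanning (405 nm excitation, 500-530 nm emission); re-replication scored as increased high-intensity nuclei.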
# ELG1 DNA repair = ELG1-dependent DNA repair inhibition; Potency, µM (series often up to 46.1 µM), inactives show top-dose activity change, negative = inhibition, actives largely listed as inhibitors; hit rate 2.3% among 330,000; HEK293T ELG1-luciferase reporter, luminescence, 16 h; DNA damage induced by 5-fluorouridine; also: % is scaled to controls: 0 for no effect and ±100 for the full control effect; nearly all actives have a fitted effect of over 55% in size
#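 Step one: seed 2,000 cells per well. Step two: pin-transfer compound or DMSO alongside 5-fluorouridine. Step three: incubate 16 hr, 37 °C, 5% CO2. Step four: add ONE-Glo, wait 30 min, read luminescence.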
# AT treatment = potential ataxia-telangiectasia treatments restoring KAP-1 phosphorylation; F2112 A-T fibroblasts, KAP-1 phosphorylation AlphaLISA; neocarzinostatin DNA damage 30 min before lysis; Potency, µM (highest dose often 57.5 µM), inactives show at the highest dose activation, hits mostly activators; hit rate 0.19% among 320,000; AID 485349; also: % of control where 0% means no effect; nearly all actives have a fitted effect of over 45% in size
#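 hTERT-immortalized A-T patient fibroblasts (F2112), 500 cells/well in OPTI-MEM, 1% FBS, got compounds for 60 min, then NCS for 30 min at 37C. Lysates were then assayed for phospho-KAP-1 by AlphaLISA (anti-pKAP1 donor, anti-KAP1 acceptor beads), 6 hr at 25C.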
# MCF10A rerep = induces DNA re-replication in MCF 10a normal breast cells; hit rate 2.9% among 350,000; MCF 10A DNA re-replication, Hoechst nuclear intensity, 48 h; Potency, µM (top dose mostly 46.1 µM), inactives show top-dose activity, positive = re-replication, most hits filed as activators; also: % of control where 0% means no effect; nearly all actives have a fitted effect of over 50% in size
# p53 reactivator = re-activators of mutant p53; H1299 p53-A138V BP100-luciferase reporter, luminescence, 24 h; Potency, µM (highest dose often 92.2 µM), without a hit: at the top dose activity change, positive = activation, actives largely listed as activators; hit rate 0.063% among 320,000; also: % of control where 0% means no effect; nearly all actives have a fitted effect of over 45% in size
#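 p53-null H1299 cells stably carrying temperature-sensitive p53-A138V and a BP100-luciferase reporter were pinned with compounds (4-point, 1:5 series) and held 24 hrs at 37 deg C. Luminescence was read 10 min after detection reagent.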
# ELG1 genotox = inducers of genotoxicity in HEK293T ELG1-luciferase cells | hit rate 1.3% among 330,000 | Potency, µM (top dose mostly 46 µM), without a hit: at the top dose activity change, positive = activation, usual class: activators | HEK293T ELG1-luciferase reporter, luminescence, 16 h; also: % of control where 0% means no effect; nearly all actives have a fitted effect of over 60% in size
#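 Cells (2,000/well) expressing the ELG1-luciferase fusion are dosed by pin tool and kept 16 hr at 37 °C, 5% CO2. Signal comes from ONE-Glo luciferase reagent after 30 min at room temperature.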
# Active calls of the source: *; u = inconclusive; x = no result given; [ ] = dose if it differs, or a comment. Calls follow the shape of the dose curve; as a rule, active = well fitted curve in the direction sought with a large enough effect; inconclusive = small, poorly fitted or top-dose-only effect, or another doubt; inactive = no such curve, though single readings can be large; an effect the other way counts as inactive or inconclusive. Potency is read from the fitted curve at half-maximal effect.
SMILES,SW480 rerep,ELG1 DNA repair,AT treatment,MCF10A rerep,p53 reactivator,ELG1 genotox
Cc1cccc(-c2oc3ccccc3c2-c2ccc3c(c2)OCO3)c1,-9%,-14%,-4%,u,x,0%
O=C(NC(C(=O)N/N=C/c1c2ccccc2cc2ccccc12)c1n[nH]c(=O)c2ccccc12)c1ccccc1 (configuration not stated),8.2µM*,-23%,5%,2.1µM*,4%,-3%
CN(C)S(=O)(=O)c1cccc(NC(=S)N/N=C/c2cccc(O)c2)c1,-1%,u,2%,5%,-3%,-19%
COc1ccc2c(COC(=O)c3ccc(C)c(S(=O)(=O)N4CCOCC4)c3)cc(=O)oc2c1,3%,x,x,3%,x,x
CS(=O)(=O)N1CCN(C(=O)c2cc(-c3ccccc3)nc3ccccc23)CC1,0%,-4%,5%,15%,0%,-1%
COc1ccc(/C=C2/N=C(SCC(=O)Nc3cc(C)on3)N(c3ccccc3)C2=O)cc1,2%,u,8%,21µM*,3%,u
Cc1c(NC(=O)C(C)OC(=O)C23CC4CC(CC(Br)(C4)C2)C3)c(=O)n(-c2ccccc2)n1C (configuration not stated),-32%,u,1%,1.5µM*,26%,-4%
O=C(c1ccccc1)c1ccc(OCC(O)CNCc2cccc(Cl)c2)cc1 (configuration not stated),-3%,18%,1%,21µM*,10%,4%
Cc1ccc(CC2CC(=O)N(c3nc4ccccc4s3)C2=O)cc1 (configuration not stated),-36%,3%,-4%,-6%,-3%,0%
Cc1ccccc1/C=C\c1nc2ccccc2c(=O)[nH]1,u,u,-3%,u,u,18µM*
COC(=O)c1cc(C(=O)OCC(=O)NNC(=O)c2cccs2)cc([N+](=O)[O-])c1,2.9µM*,-2%,1%,-10%,10%,2%
COCc1cc(=O)[nH]c(Cc2c(Cl)cccc2Cl)n1,-15%,8%,9%,0%,-1%,1%
O=C(NN=C1CCCCCC1)c1cc2ccccc2cc1O,-1%,6%,5%,-3%,1%,7%
CC1Cc2ccccc2N1C(=O)CO/N=C/c1ccccc1OC(F)F (configuration not stated),16µM*,-39%,4%,3%,-2%,-3%
CN[C@H]1CCc2cc(OC)c(OC)c(OC)c2-c2ccc(N(C)CC(OC)OC)c(=O)cc21,u,u,-18%,131%,6%,u
CC(C)N(C(=O)[C@H]1CC(CC(=O)NC(C)(C)C)C(=O)N2CCc3c([nH]c4ccccc34)[C@]12C)C(C)C (some centres not stated),u,-3%,16%,14%,-7%,-4%
Cc1ccc(NC(=O)CCCc2nc3ccccc3c(=O)[nH]2)c(Cl)c1,-1%,1%,8%,-1%,-11%,9%
CN(CC(=O)Nc1ccccc1C(F)(F)F)C(=O)C1=COCCO1,-2%,27%,5%,1%,2%,2%
Clc1ccc(Cn2ncc3c(N4CCCCC4)ncnc32)c(Cl)c1,-1%,x,x,0%,x,x
CC(C)(C)CN1CCN(Cc2cc3ccccc3[nH]2)CC1CCO (configuration not stated),u,-2%,2%,0.65µM*,-5%,-4%
COc1ccc(CCN2C(=O)CSC2c2ccc(OC)c(OC)c2)cc1OC (configuration not stated),-15%,u,-3%,3%,-1%,0%
Fc1cccc2sc(N3CCCCC3)nc12,u,u,1%,5%,u,13µM*
Cc1ccc(/C=N/NC(=O)CCCOc2ccc(Cl)cc2Cl)cc1,u,-18%,14%,15µM*,-11%,1%
COc1ccccc1C(=O)NCCC(=O)Nc1ccc(S(=O)(=O)N2C(C)CCCC2C)cc1 (configuration not stated),-26%,u,-5%,-1%,-16%,-6%
CC(C)CN(C(=O)COC(=O)C12CC3CC(CC(C3)C1)C2)c1c(N)n(Cc2ccccc2)c(=O)[nH]c1=O,4.1µM*,8%,13%,-21%,0%,-12%
SMILES,SW480 rerep,ELG1 DNA repair,AT treatment,MCF10A rerep,p53 reactivator,ELG1 genotox
COc1ccc(S(=O)(=O)N2CCOCC2)c(Cl)c1Cl,10%,23%,x,7.3µM*,-10%,16%
COc1ccccc1NC(=O)N1CCCC1C(=O)NCCc1ccccc1 (configuration not stated),0%,2%,6%,-1%,0%,0%
Cc1cc(C(=O)CN2c3cccc4cccc(c34)S2(=O)=O)c(C)n1C,3.3µM*,u,-6%,3.7µM*,u,14%
CC(C)N(Cc1ccccc1)C(=O)CN1C(=O)NC2(CCCCCC2)C1=O,-2%,-2%,-5%,10%,-8%,0%
CC(C)(C)C(=O)CSc1nc2c(c(-c3cccs3)c1C#N)CCC2,u,-1%,6%,4.1µM*,1%,0%
Cc1ccccc1SCC(=O)OCC(=O)Nc1sccc1C(N)=O,5%,12%,-2%,3%,u,-2%
CC(c1ccco1)N(C(=O)c1ccccc1NS(=O)(=O)c1ccc(Cl)c([N+](=O)[O-])c1)c1ccccn1 (configuration not stated),3%,-2%,1%,23µM*,2%,-3%
CC(=O)[C@@H]1[C@@H]2C(=O)N(Cc3ccccc3)C(=O)[C@@H]2C2c3ccccc3C=CN21 (some centres not stated),4%,-4%,4%,5.8µM*,10%,-2%
Cc1cc2oc(=O)cc(Cn3ccnc3)c2cc1Cl,-3%,-5%,-4%,0%,-4%,-2%
O=C1CC(c2ccccc2)Cc2nc(N3CCc4ccccc43)ncc21 (configuration not stated),-9%,x,x,3%,x,x
CCOC(=O)c1c(-c2ccc(C)o2)csc1NC(=O)CN1CCN(CC)CC1,-6%,-9%,6%,18%,-5%,-6%
CC1(C(=O)OCc2cc(=O)n3cc(Br)ccc3n2)CC1(Cl)Cl (configuration not stated),-3%,u,1%,13%,9%,12µM*
Cc1nc2c(C)cccn2c1/C(O)=C1\C(=O)C(=O)N(CCN(C)C)C1c1ccco1 (configuration not stated),-4%,-14%,-6%,2%,1%,-5%
COC(=O)c1ccc(OC(=O)CS(=O)c2ccccc2[N+](=O)[O-])cc1 (configuration not stated),-22%,5%,-4%,9%,3%,0%
O=S(=O)(NC1c2cccc3cccc(c23)C1N1CCN(CCO)CC1)c1ccccc1 (configuration not stated),6%[9.22 µM],u,9%,23µM*,-3%,u
COc1ccc(CNC(=O)/C=C/c2cc([N+](=O)[O-])ccc2OC(F)F)cc1,-7%,-24%,1%,4%,0%,-1%
O=C(/C=C/c1ccccc1)NC(NC(=S)Nc1ccc(C(=O)O)cc1)C(Cl)(Cl)Cl (configuration not stated),-1%,18%,8%,1%,5%,3%
COc1ccc([C@H]2CC(=O)C=C(c3cc(F)ccc3F)C2)cc1OC,-4%,u,2%,6%,-11%,-1%
COc1cccc(CN2CCN(Cc3cc(OC)c(OC)cc3[N+](=O)[O-])CC2)c1,5%,u,7%,13%,-5%,1%
O=C(COc1ccc(F)cc1)NCCCn1ccnc1,-1%,12%,21%,2%,3%,0%
